Screening results deposited in PubChem BioAssay by National Center for Advancing Translational Sciences (NCATS).
Sm TGR block = inhibitors of Schistosoma mansoni thioredoxin glutathione reductase | Q962Y6 | purified TGR, DTNB reduction, TNB absorbance 405 nm | Potency, µM (titrated, usually from 114 µM), inactives show at the top dose activity change, negative = inhibition, most hits filed as inhibitors | 360,000 tested, 3% active | AID 485364; note: potency is the fitted concentration of half-maximal effect; nearly all actives have a fitted effect of over 60% in size
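TGR 20 nM + NADPH 100 uM (dispensed conc.), cpd preinc 15 min RT; start with NADPH (500 uM addition) then DTNB (15 mM addition). Kinetic TNB absorbance, 405 nm filter. Four-parameter Hill fit across titration.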
FBPA Giardia inh = blocks Giardia fructose-bisphosphate aldolase activity. A8B2U2. purified Giardia FBPA. Potency, µM (titrated, usually from 59.6 µM), for inactives: top-dose activity, negative = inhibition, usual class: inhibitors. 290,000 tested, 0.71% active; note: potency is the fitted concentration of half-maximal effect; nearly all actives have a fitted effect of over 55% in size
Target sequence (A8B2U2 whole entry, looked up): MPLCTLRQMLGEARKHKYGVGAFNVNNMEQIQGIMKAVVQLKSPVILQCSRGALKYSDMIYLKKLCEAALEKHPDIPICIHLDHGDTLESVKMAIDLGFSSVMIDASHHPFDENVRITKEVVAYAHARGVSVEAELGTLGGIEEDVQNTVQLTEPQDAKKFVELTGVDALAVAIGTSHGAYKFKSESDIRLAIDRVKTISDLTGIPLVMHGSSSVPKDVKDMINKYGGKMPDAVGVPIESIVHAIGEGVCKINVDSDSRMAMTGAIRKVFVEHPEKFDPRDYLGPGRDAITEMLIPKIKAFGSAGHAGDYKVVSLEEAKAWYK
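Giardia FBPA (40 nM reagent) was preincubated 10 min at RT with compound (up to 57.5 uM final), then substrate plus GAPDH/TPI/NAD/arsenate coupling system with diaphorase/resazurin was added; resorufin fluorescence (525/598 nm) was read after 20 min.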
Pf growth 96h = inhibits malaria parasite growth, 96 h | P. falciparum luciferase reporter growth, 96 h | Potency, µM (highest dose often 28.7 µM), for the others: top-dose activity change, negative = inhibition, usual class: inhibitors | 320,000 tested, 6.9% active; note: potency is the fitted concentration of half-maximal effect
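Compounds incubated with erythrocytes infected by luciferase-expressing P. falciparum (2% hematocrit, 0.05% parasitemia final) for 96 hours, 37 C in 5% CO2. Growth inhibition scored as decreased luciferase luminescence.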
Pf growth 48h = inhibits P. falciparum growth in the first generation, 48 h; AID 504832; P. falciparum luciferase growth in erythrocytes, 48 h; 310,000 tested, 5.9% active; Potency, µM (titrated, usually from 28.7 µM), for inactives: at the highest dose activity change, negative = inhibition, most hits filed as inhibitors; note: potency is the fitted concentration of half-maximal effect
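Growth was read as firefly luciferase luminescence after a 48 h, 37 C, 5% CO2 exposure of compounds to reporter-bearing P. falciparum cultures (0.1% parasitemia, 2% hematocrit final) in Albumax-supplemented RPMI 1640.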
HCMV antiviral = human cytomegalovirus inhibition; 410,000 tested, 4.5% active; HFF cells, HCMV-luciferase reporter, 72 h; stronger effect = lower value; activity change, negative = inhibition, % at 57.5 µM; in the data active = activity change below about -60%; inconclusive = no clear call, values can overlap the other calls; inactive = above about -39%
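Luciferase read-out from HCMV-luciferase-infected HFFs (MOI 1 PFU/cell) 72 h post infection at 37C; compounds added after 16 h cell attachment; activity normalized between buffer-only basal and Salinomycin (10uM) inhibitor controls.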
The depositor's hits bear a star. Compounds with a hit are over-represented: about 14% of the library has one in this group of screens. Unless noted, calls come from the whole dose curve; as a rule, active = well fitted curve in the direction sought with a large enough effect; inconclusive = small, poorly fitted or top-dose-only effect, or another doubt; inactive = no such curve, though single readings can be large; an effect the other way counts as inactive or inconclusive. % is set by controls: 0 for no effect and ±100 for the full control effect.

What do the screens show for `Cc1nc2c(-c3ccc(Cl)cc3)c(C)[nH]n2c(=O)c1Cc1ccccc1`?
Sm TGR block: 6%; FBPA Giardia inh: -10%; Pf growth 96h: -12%; Pf growth 48h: inconclusive; HCMV antiviral: -99*

How did O=C(CNS(=O)(=O)c1ccc(Br)cc1)Nc1ccc2c(c1)OCCO2 do in these assays?
Sm TGR block: 0%; FBPA Giardia inh: 4%; Pf growth 96h: -5%; Pf growth 48h: 7%; HCMV antiviral: 15

What do the screens show for `O=S1(=O)CCSC[C@@H](CN2CCN(c3ccccc3)CC2)N1`?
HCMV antiviral: 8

Results for COc1ccc([C@@H]2[C@@H]3C(=O)N(C(C)(C)C)C(=O)[C@@H]3[C@]3(Cc4ccccc4)C(=O)N(c4cccc(Cl)c4)C(=O)N23)cc1 ?
Sm TGR block: 3%; Pf growth 96h: 9.3µM*; Pf growth 48h: 6.6µM*; HCMV antiviral: -6

Results for CCCCNC(=O)c1nc(C2CCNCC2)oc1-c1ccccc1 ?
HCMV antiviral: 14

How did CCOC(=O)[C@H]1[C@H]2COc3ccc(C)cc3[C@@H]2N2C(=O)c3cc(Cl)ccc3NC(=O)[C@@]12C do in these assays?
Sm TGR block: -12%; Pf growth 96h: inconclusive; Pf growth 48h: inconclusive; HCMV antiviral: 5

Results for COc1ccc(CNC(=O)C2CCCN(S(=O)(=O)N3CCC(C)CC3)C2)c(OC)c1 (centres undefined) ?
Sm TGR block: 6%; FBPA Giardia inh: -1%; Pf growth 96h: inconclusive; Pf growth 48h: 7%; HCMV antiviral: active

Results for CCCCN(CC)C(=O)c1oc2ccc(S(=O)(=O)N3CCCC3)cc2c1C ?
Sm TGR block: -5%; FBPA Giardia inh: 5%; Pf growth 96h: 13µM*; Pf growth 48h: inconclusive; HCMV antiviral: 0

What do the screens show for `O=[N+]([O-])c1ccc2c(c1)N([O-])C1(CCCCC1)[N+]2=O`?
Sm TGR block: 2.8µM*; FBPA Giardia inh: 7.9µM*; Pf growth 96h: -29%; Pf growth 48h: inconclusive; HCMV antiviral: 3

What do the screens show for `Cc1ccc(C(=O)Nc2ncc(Cc3ccc(SC(F)F)cc3)s2)cc1`?
Sm TGR block: -11%; FBPA Giardia inh: 7%; Pf growth 96h: 17%; Pf growth 48h: 17%; HCMV antiviral: -63*

What do the screens show for `CCc1c2c(nc3ccc(OC)cc13)-c1nc3ccccc3c(=O)n1C2`?
FBPA Giardia inh: -16%

Results for CCC(c1nc2ccccc2[nH]1)n1c(-c2ccc3ccccc3c2)nc2ccccc21 (centres undefined) ?
HCMV antiviral: -13

Results for COc1ccc(C(=O)O/N=C(\N)c2ccc(OC)c(OC)c2)c(OC)c1 ?
Sm TGR block: -2%; FBPA Giardia inh: -1%; Pf growth 96h: -9%; Pf growth 48h: 75%

Results for COc1ccc(N2C(=O)CC(Nc3ccc(C)cc3)C2=O)cc1 (centres undefined) ?
Sm TGR block: -5%; FBPA Giardia inh: -2%; Pf growth 96h: -27%; HCMV antiviral: -5

How did COCc1cc(=O)n2[nH]c(C)c(-c3ccc(Cl)cc3)c2n1 do in these assays?
HCMV antiviral: -14

How did Cc1nnc(SCC(=O)N2CC(=O)Nc3ccccc32)n1-c1ccccc1 do in these assays?
Sm TGR block: -33%; FBPA Giardia inh: -11%; Pf growth 96h: -20%; Pf growth 48h: 13%; HCMV antiviral: -19

Results for COc1ccccc1C1C(C(C)=O)=C(O)C(=O)N1c1ccc(O)cc1 (centres undefined) ?
Sm TGR block: 1%; FBPA Giardia inh: -19%; Pf growth 96h: -1%; Pf growth 48h: -4%; HCMV antiviral: -16

How did CC(=O)c1ccc(Cc2ccc(C(C)=O)cc2)cc1 do in these assays?
Sm TGR block: 1%; FBPA Giardia inh: 9%; Pf growth 96h: inconclusive; Pf growth 48h: -12%; HCMV antiviral: -88*

Results for Cc1ccc(CC2CC(=O)N(CCc3ccccc3)C2=O)cc1 (centres undefined) ?
FBPA Giardia inh: -8%; Pf growth 96h: 13µM*; Pf growth 48h: 9%; HCMV antiviral: -27

What do the screens show for `CCOc1ccc(C(C(=O)NC2CCCCC2)N(C(=O)Cc2cccs2)c2ccc(-n3cnnn3)c(OC)c2)cc1` (centres undefined)?
Sm TGR block: -9%; FBPA Giardia inh: 0%; Pf growth 96h: 7.4µM*; Pf growth 48h: 10µM*; HCMV antiviral: -35

How did CN(Cc1ccc(Cl)s1)C(=O)CCl do in these assays?
Sm TGR block: 2.8µM*; FBPA Giardia inh: -1%; Pf growth 96h: 1.5µM*; Pf growth 48h: 9.3µM*; HCMV antiviral: 135

What do the screens show for `CN1CCN(CC(=O)N2c3ccccc3C(C)(c3ccccc3)CC2(C)C)CC1` (centres undefined)?
Sm TGR block: 2%; FBPA Giardia inh: 0%; Pf growth 96h: 10µM*; Pf growth 48h: inconclusive

What do the screens show for `Cc1ccc(-c2cc(C(=O)N3CC(C)CC(C)C3)c3ccccc3n2)o1` (centres undefined)?
Sm TGR block: 22µM*; FBPA Giardia inh: 14%; Pf growth 96h: inconclusive; Pf growth 48h: inconclusive; HCMV antiviral: 3

Results for CCN(CC)S(=O)(=O)c1cccc(NC(=O)COC(=O)c2[nH]c(C)c(C(C)=O)c2C)c1 ?
HCMV antiviral: -85*

Results for CC1(C(=O)NC2CCCCC2)CCC(=O)N1CC(F)(F)F (centres undefined) ?
HCMV antiviral: -19

How did O=C1/C(=C\c2cccs2)N=C(c2cccs2)N1Nc1ccccc1 do in these assays?
Sm TGR block: -1%; FBPA Giardia inh: 13%; Pf growth 48h: 4%; HCMV antiviral: -78*

What do the screens show for `CCOc1ccc(NC(=O)c2ccc(NS(=O)(=O)c3cccs3)cc2)cc1`?
Sm TGR block: 11%; FBPA Giardia inh: -11%; Pf growth 96h: 0.83µM*; Pf growth 48h: -3%; HCMV antiviral: -8

Results for Cc1cc(N)n2ncc(-c3cccc(Br)c3)c2n1 ?
Sm TGR block: 3%; FBPA Giardia inh: -1%; Pf growth 96h: 104%; Pf growth 48h: 143%; HCMV antiviral: 25

What do the screens show for `O=C(CSc1n[nH]c(-c2ccco2)n1)N1c2ccccc2Sc2ccccc21`?
Sm TGR block: 35µM*; FBPA Giardia inh: -1%; Pf growth 96h: -7%; Pf growth 48h: inconclusive; HCMV antiviral: -22

How did CCCCc1nnc(SCCSc2nnc(CCCC)n2N)n1N do in these assays?
Sm TGR block: -2%; FBPA Giardia inh: 1%; Pf growth 96h: 13µM*; Pf growth 48h: -12%; HCMV antiviral: 30

Results for CCCCc1c(-c2ccccc2OC)ncn1Cc1ccc(Cl)cc1 ?
HCMV antiviral: -30

How did COc1ccc(-c2nc(-c3ccccc3)nc3ccccc23)cc1 do in these assays?
HCMV antiviral: -9
